22 molecules from PubChem BioAssay (NCI) can be followed below.

SMILES strings stand for the structures. Values joined by “and” are separate entries in the source; they are usually repeats but may differ in a detail not shown here. Equal values may be shown once. About 83,000 compounds went through this panel and 20% of them were active in at least one assay; those are over-represented in the sample as a whole.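 Negative percent growth values reflect cell death: -40 means 40% of the cells present at the start died, and -100 means all died.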 Active and inactive are the calls of the source. The calls were made as follows: active = growth percent below 10; inactive = the rest.

This assay has as its system UACC-62 melanoma. Briefly: NCI-60 one-dose screen, 48 h (100 = growth as untreated, 0 = no growth, -100 = all killed). Particulars: 10 µM unless noted.
In the case of `O=C1NC(=S)NC1C(Cc1ccccc1)c1ccco1` (configuration not stated), the growth is 36.5% [100 µM] (inactive) and 57.6% [100 µM] (inactive). Turning to `C=C1CC(O)C2C(=C)C(=O)OC2C2C(C)C(=O)CC12` (configuration not stated), the growth is -89.7% [100 µM] (active) and -97.7% [100 µM] (active). The figure for `CC(C)C1OC23CCCCC2C(C#N)(C#N)C1(C#N)C(=N)O3` (configuration not stated) is -2.68% [100 µM] (active); for `CC(C)=CCC/C(C)=C/CC/C(C)=C/CSc1ccc(Cl)cc1C(=O)O` it is -72.3% [100 µM] (active) and 10.4% [100 µM] (inactive); for `COc1ccc2c3c(c(=O)n(C)c2c1OC)C=CC(C)(C)O3` it is 0.949% [100 µM] (active) and 6.15% [100 µM] (active). The figure for `CCCCCCCCCCCCCC1=C(O)C(=O)C(CC2=C(O)C(=O)C(CCCCCCCCCCCCC)=C(O)C2=O)=C(O)C1=O` is 9.52% [100 µM] (active) and -61.7% [100 µM] (active); for `Oc1ccccc1-c1n[nH]c(-c2ccccc2O)n1` it is 45.8% [100 µM] (inactive) and 4.35% [100 µM] (active); for `O=c1[nH]c(=O)n(C2CC(O)C(CO)O2)cc1Br` (configuration not stated) it is 72.2% [100 µM] (inactive) and 19.1% [100 µM] (inactive). Consider `CC1(C)CCCC(C)(C2CCC3(C)C2C(O)CC2C4(C)CCC(O)C(C)(C)C4C(O)CC23C)O1` (configuration not stated), for which the growth was -76.6% [100 µM] (active) and -83.9% [100 µM] (active).

Take `C/C(Cl)=N/OC(=O)Nc1ccc(S(N)(=O)=O)c(C)c1`: the growth was -93.6% [100 µM] (active) and -100% [100 µM] (active). As for `CC(=O)Nc1c(C)cc2c(nc3n2CCC3OC(C)=O)c1[N+](=O)[O-]` (configuration not stated), the growth was 134% [100 µM] (inactive) and 108% [100 µM] (inactive). As for `N#CC1C(=O)N(c2ccccc2)NC12OC(=O)c1ccncc12` (configuration not stated), the growth is 69.2% [20 µM] (inactive) and 17.2% [20 µM] (inactive). In the case of `CCOC(=O)C1(C#N)C(=O)c2cc[n+](CC[n+]3ccc4c(c3)C(=O)C(C#N)(C(=O)OCC)C4=O)cc2C1=O` (configuration not stated), the growth was 66.6% [100 µM] (inactive) and 29.5% [100 µM] (inactive). In the case of `O=[N+]([O-])c1cccc(-c2ncnc(-c3cccc([N+](=O)[O-])c3)n2)c1`, the growth is 53.2% [100 µM] (inactive) and 0.549% [100 µM] (active). For `CC1(C)CC2(C)OC(=N)C1(C#N)C2(C#N)C#N` (configuration not stated), the growth is -92.9% [100 µM] (active). `CC(C)(C)O/N=C/c1cc(NC(=S)c2ccsc2)ccc1Cl`: the growth is -90.7% [100 µM] (active) and -85.1% [100 µM] (active).

Consider `Cc1ccc(NC(=S)C#N)c(C)c1`, for which the growth was 41.9% [100 µM] (inactive) and 1.46% [100 µM] (active). The figure for `Nc1cc2c3c(cccc3c1)C(=O)N(c1ccc(OCCN3CCCC3)cc1)C2=O` is -37.5% [100 µM] (active) and -91.1% [100 µM] (active).

With `CCOC(=O)/C(C#N)=C(/NNc1ccccc1)c1ccncc1C(=O)O`, the growth was 61.3% [100 µM] (inactive) and 11.4% [100 µM] (inactive).

`Nc1nc(Nc2cc(F)c(Cl)c(F)c2)cc(=O)[nH]1`: the growth is 85.2% [100 µM] (inactive) and -90.5% [100 µM] (active).

For the molecule `Cc1cc2c3c(nc4ccccc42)C(=O)c2cccnc2-c3n1`, the growth is -89.9% [100 µM] (active) and -100% [100 µM] (active). For `CC(=O)NC(CS/N=N/c1nc[nH]c1C(N)=O)C(=O)O` (configuration not stated), the growth was -5.07% [100 µM] (active) and 0.469% [100 µM] (active).
